Screens as filed in PubChem.
Most compounds without a hit are left out; they make up all but 4.1% or so of the library.
ssDAF12 agonist: activators of S. stercoralis DAF-12 nuclear receptor. AID 652126. activation, % at 6.8 µM. HEK293 ssDAF-12/GRIP1 lit1-tk-luc reporter, luminescence; % of 3 µM dafachronic acid response. 370,000 tested, 1% active;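 active = activation above the mean over all tested compounds plus 3 SD, cut at about 0.9% in these data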;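 also: 0% = DMSO-only wells and 100% = 3 µM delta7-dafachronic acid wells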
hgDAF12 agonist: activates the H. glycines DAF-12 receptor ligand-binding domain | HEK293 GAL4-hgDAF12 UAS-luciferase reporter, agonist luminescence; normalized to butyrate control | activation, % at 6.8 µM | 370,000 tested, 1.8% active | AID 687014;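 active = activation above a cutoff set at the mean of all screened compounds plus 3 SD, cut at about 10% in these data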;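 also: 0% = DMSO wells and 100% = sodium butyrate wells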
hcDAF-12 act: H. contortus DAF-12 activation, primary screen; HEK293 hcDAF-12 lit1-tk-luc reporter, luminescence; 0% DMSO, 100% Δ7-dafachronic acid; 370,000 tested, 1.4% active; activation, % at 6.8 µM;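 active = activation above the mean of all tested compounds plus 3 SD, cut at about 5.5% in these data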;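 also: 100% = response to 3 µM Δ7-dafachronic acid high control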
DAX1 inh-1: DAX1 (NR0B1) inhibition, primary screen; HEK293T StAR-luciferase reporter, SF-1/DAX-1 repression relief; inhibition, % at 6.8 µM; 370,000 tested, 1.1% active; AID 652010;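 active = inhibition above the mean over all tested compounds plus 3 SD, cut at about 3.6% in these data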;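 also: 0% = DAX-1 cells with DMSO and 100% = cells lacking DAX-1 with DMSO; higher inhibition means more luminescence from relief of DAX-1 repression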
DAX1 inh-2: NR0B1 (DAX1) inhibition; HEK293 Gal4-DAX1 luciferase reporter, luminescence; 340,000 tested, 0.99% active; P51843; inhibition, % at 6.75 µM; AID 504766;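 active = inhibition above the mean over all tested compounds plus 3 SD, cut at about 4.2% in these data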;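 also: 0% = DAX1-transfected cells with DMSO and 100% = empty-vector control cells with DMSO; inhibition shows as a rise in luminescence from relieved DAX1 repression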
Target sequence (P51843 207-470 limits assumed): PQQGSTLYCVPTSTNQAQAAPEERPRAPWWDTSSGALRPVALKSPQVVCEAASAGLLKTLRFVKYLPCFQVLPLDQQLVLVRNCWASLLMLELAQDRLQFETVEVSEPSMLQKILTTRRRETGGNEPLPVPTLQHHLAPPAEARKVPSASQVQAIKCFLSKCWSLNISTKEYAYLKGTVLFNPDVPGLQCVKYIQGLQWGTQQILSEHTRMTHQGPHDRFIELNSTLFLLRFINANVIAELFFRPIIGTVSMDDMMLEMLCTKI
DAX1 inh confirm: NR0B1 (human) inhibition, confirmation; inhibition, % at 6.8 µM; HEK293T StAR-promoter luciferase reporter, SF-1/DAX-1 repression; shares compounds with DAX1 inh-1; AID 652134; 2,400 tested, 87% active;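 active = inhibition above the average of every tested compound plus 3 SD, cut at about 3.8% in these data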;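 also: 0% = DAX-1 cells with DMSO and 100% = no DAX-1 control cells with DMSO; active compounds raise luminescence by relieving repression of the StAR reporter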
Target sequence (P51843 whole entry, looked up): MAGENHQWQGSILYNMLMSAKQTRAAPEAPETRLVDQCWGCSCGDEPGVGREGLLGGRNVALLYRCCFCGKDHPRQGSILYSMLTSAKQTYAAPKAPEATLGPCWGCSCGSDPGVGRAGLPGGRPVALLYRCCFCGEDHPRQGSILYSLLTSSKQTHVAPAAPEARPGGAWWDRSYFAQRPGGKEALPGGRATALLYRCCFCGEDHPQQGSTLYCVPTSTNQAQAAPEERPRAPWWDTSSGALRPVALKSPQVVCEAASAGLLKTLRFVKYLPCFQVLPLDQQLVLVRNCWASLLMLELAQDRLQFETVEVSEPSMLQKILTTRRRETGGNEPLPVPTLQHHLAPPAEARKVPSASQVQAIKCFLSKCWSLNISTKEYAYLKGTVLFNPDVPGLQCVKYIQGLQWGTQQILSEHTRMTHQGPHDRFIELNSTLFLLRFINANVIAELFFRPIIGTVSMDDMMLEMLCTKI
SF1 AF2mut Luc: counter-screen for DAX1 inhibitors: nonselective inhibitors with SF-1 AF2 mutant; shares compounds with DAX1 inh-1; HEK293 StAR-luciferase, luminescence; inhibition, % at 6.8 µM; 2,400 tested, 78% active;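 active = inhibition above the mean of all tested compounds plus 3 SD, cut at about 3% in these data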;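 also: 0% = DAX-1 transfected cells with DMSO and 100% = cells without DAX-1 with DMSO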
LXRb hcDAF ctr: counter-screen for hcDAF-12 agonists: agonists of human LXR-beta; shares compounds with hcDAF-12 act; AID 743027; activation, % at 6.8 µM; HEK293 Gal4-LXR tk-luc reporter, luminescence, 24 h; normalized: DMSO 0%, positive control 100%; 3,400 tested, under 10 active;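 active = mean percent activation of the reporter above a cutoff set as the average over tested compounds plus their standard deviation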
hcDAF12 conf: confirmation of H. contortus DAF-12 agonists; shares compounds with hcDAF-12 act; HEK293 hcDAF-12 lit1-tk-luc reporter, luminescence; % of Δ7-dafachronic acid response; activation, % at 6.8 µM; 3,400 tested, 61% active; AID 743032;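 active = mean activation across triplicate tests above the threshold derived from the earlier primary screen, cut at about 5.5% in these data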;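 also: 0% = DMSO only wells and 100% = 3 µM Δ7-dafachronic acid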
hgDAF12 ag: hgDAF-12 agonism, confirmation assay | shares compounds with hgDAF12 agonist | HEK293 GAL4-hgDAF12 luciferase reporter, agonist mode; percent of butyrate response | activation, % at 6.8 µM | 3,300 tested, 80% active | AID 743050;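 active = mean activation over triplicate wells above the hit cutoff derived from the earlier primary screen, cut at about 11% in these data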;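 also: 0% = DMSO low control and 100% = 2 mM sodium butyrate high control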
LXR ag 2: counter-screen for DAF-12 agonists: agonists of human LXR-beta; shares compounds with hgDAF12 agonist; HEK293 Gal4-LXR luciferase reporter, 24 h; 3,300 tested, under 10 active; activation, % at 6.8 µM; AID 743051;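 active = mean activation of the triplicate above a set limit carried over from the primary screen, none filed active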
* marks the source's active call; other numbers are inactive results; x = no result shown.

SMILES | ssDAF12 agonist | hgDAF12 agonist | hcDAF-12 act | DAX1 inh-1 | DAX1 inh-2 | DAX1 inh confirm | SF1 AF2mut Luc | LXRb hcDAF ctr | hcDAF12 conf | hgDAF12 ag | LXR ag 2
Nc1c(-c2ccccc2)cnc2c(-c3ccccc3)cnn12 | 1.3* | 19.7* | 11.2* | 4.9* | 4.8* | 14.0* | 3.6* | 2.0 | 9.3* | 11.0* | 1.1
Cc1ccc(OCc2nc(-c3ccccc3)no2)c(C)c1 | 0.1 | 8.9 | 3.6 | 2.6 | 1.6 | x | x | x | x | x | x
Cc1ccccc1C(=O)n1ccc2ccc(-c3ccc4ccn(Cc5ccccc5)c4c3)cc21 | -0.8 | -0.1 | 0.9 | -1.5 | x | x | x | x | x | x | x
COc1cccc(C(=O)Nc2ccc3c(c2)OC[C@H](C)N(C(=O)C2CCCC2)C[C@@H](C)[C@@H](OC)CN(C)C3=O)c1 | -0.3 | 4.8 | -0.9 | 1.1 | x | x | x | x | x | x | x
Cc1nc2cc(NC(=O)Nc3ccccc3Cl)ccc2n1C | 0.1 | 15.1* | 7.1* | 12.0* | -2.4 | 19.4* | 8.4* | 1.9 | 7.8* | 20.1* | 1.2
C/C(=N/NC(=O)c1ccncc1)c1ccc(NC(=O)c2ccccc2)cc1 | -0.8 | 1.1 | -1.5 | -0.3 | -1.0 | x | x | x | x | x | x
Cc1ccnc(NC(=O)/C=C/c2ccccc2[N+](=O)[O-])c1 | 1.8* | 21.1* | 9.3* | 5.0* | x | 13.8* | 8.1* | 1.8 | 8.3* | 19.9* | 1.0
CC(=O)N/N=C(/C)c1ccc(NC(=O)c2csc(C)c2C)cc1 | 0.2 | 17.0* | 5.8* | 12.8* | 1.1 | 9.4* | 4.7* | x | x | 15.9* | 0.5
N/C(=N\OC(=O)c1ccc(Cl)cc1Cl)c1ccc(Cl)cc1 | 0.0 | 2.3 | 2.2 | -0.1 | 4.2 | x | x | x | x | x | x
CC(=NNC(=O)c1cccs1)c1ccc2c(c1)OCCO2 | 0.9 | 16.9* | 5.1 | 7.2* | 3.7 | 7.8* | 2.9* | x | x | 12.7* | 0.8
Cn1c(NC(=O)CCC2CCCCC2)cc(=O)n(C)c1=O | -0.5 | 13.7* | 5.5 | 5.6* | 3.1 | 12.0* | 6.0* | x | x | 11.8* | 0.7
O=C(NCc1ccccc1)OC1CCC12CCC(c1ccccc1)CC2 (centres undefined) | -1.4 | 3.2 | -0.1 | x | x | x | x | x | x | x | x
Cc1ccc(-c2nc3cc(NC(=O)C(C)C)ccc3o2)cc1 | 1.3* | 13.3* | 7.9* | 5.1* | -1.0 | 14.4* | 4.4* | 1.5 | 4.7 | 14.7* | 1.3
Cc1ccc(OCc2nc(-c3cccs3)no2)c([N+](=O)[O-])c1 | 1.9* | 14.1* | 7.1* | 12.0* | 0.2 | 14.9* | 7.1* | 1.4 | 7.6* | 18.6* | 1.2
CCc1ccc(-c2cc(N)n(-c3ccccc3)n2)cc1 | 0.6 | 17.2* | 5.1 | 7.3* | 5.5* | 12.1* | 7.2* | x | x | 18.3* | 0.9
COC(=O)N1CCCCC1c1cc(C(=O)Nc2ccc3c(c2)OCO3)no1 (centres undefined) | -0.7 | 0.0 | 0.3 | 0.0 | x | x | x | x | x | x | x
O=C(COC(=O)C1CCC1)NCc1ccccc1 | -1.3 | -1.5 | -1.3 | 1.0 | 0.8 | x | x | x | x | x | x
O=C(CSc1nnc(CNc2ccc(F)cc2)n1CC1CCCO1)N1CCOCC1 (centres undefined) | -1.6 | -1.8 | 2.1 | 0.2 | -1.0 | x | x | x | x | x | x
Cc1ccc(OCCSc2ncccn2)c(C)c1 | 0.3 | 23.0* | 4.1 | 8.2* | 5.1* | 11.8* | 8.2* | x | x | 16.4* | 0.8
COc1ccccc1C(=O)NC(=S)N1CCCc2ccccc21 | -1.4 | -2.2 | 2.2 | -0.8 | 1.5 | x | x | x | x | x | x
Cc1ccc(NC(=O)OC2CC3CC2[C@H]2CCCCN2[C@H]3Cc2ccccc2)cc1 (some centres undefined) | -1.0 | 2.1 | 0.2 | -0.2 | x | x | x | x | x | x | x
COC(=O)[C@H](C(C)C)N(CCCc1cn(Cc2ccc(C)cc2)nn1)S(=O)(=O)c1ccccc1Br | -1.9 | -4.9 | -1.2 | -1.9 | x | x | x | x | x | x | x
c1ccc(-c2nc(NCc3cccnc3)c3ccccc3n2)cc1 | x | x | x | x | -0.3 | x | x | x | x | x | x
O=C(c1ccccc1)c1ccc(N2CCOCC2)cc1 | -0.2 | 15.1* | 4.0 | 6.6* | 1.4 | 7.1* | 4.6* | x | x | 15.9* | 0.8
Fc1ccc(-c2nnc(-c3ccc(F)cc3)o2)cc1 | -0.8 | 0.3 | 2.5 | 0.2 | 1.6 | x | x | x | x | x | x
Cc1cc(=O)[nH]c(SCC(=O)Nc2cccc(Cl)c2F)n1 | -1.7 | -0.9 | -2.2 | -0.6 | x | x | x | x | x | x | x
Cc1cccc(-c2nc3cc(NC(=O)C4CCCO4)ccc3o2)c1 (centres undefined) | 0.9* | 14.4* | 8.7* | 6.8* | -2.9 | 14.7* | 5.4* | 1.7 | 7.8* | 12.3* | 1.0
COc1ccc(NC(=O)c2cc3ccccc3oc2=O)cc1 | 1.1* | 22.7* | 5.8* | 6.7* | 0.8 | 3.3 | -0.7 | x | x | 10.2 | 0.6
CC(=O)c1ccc(NC(=O)CSc2nccn2C)cc1 | -1.3 | 4.7 | 0.1 | 0.5 | 1.4 | x | x | x | x | x | x
